These results are taken from PubChem BioAssay.

Results filed as inconclusive are left out. Calls of active or inactive are those of the source.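 The calls were made as follows, unless noted: active = normalized viability below 100% at a tested concentration; inactive = the rest.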

The nature of experiment [1]: liver-stage malaria parasite growth inhibition, primary screen, cell-based, HepG2, luciferase luminescence, HepG2 viability (AID 624349; in the data active = parasite load remaining mostly below about 12%, no sharp cut-off; inactive = mostly above about 10%;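 also: 100% = mean of DMSO negative control wells on the same plate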). The settings on record: P. berghei liver stage in HepG2, luciferase luminescence, concentration not given here; parasite load remaining: stronger effect = lower value; viability: measured here: HepG2 viability without parasites.
Experiment [2] in a line: growth inhibition of DIPG glioma cells, dose response, cell-based, SU-DIPG-XVII, MIPE5.0, CellTiter-Glo, qHTS (AID 1347060; cut-off not given, nearly all actives have AC50 up to about 26 µM;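 also: cells exposed to compound for 48 hours before viability readout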). The conditions noted are these: SU-DIPG-XVII viability, CellTiter-Glo ATP luminescence. (In general: ATP-based viability assays read luminescence as a measure of living cells.)
Experiment [3] can be described thus: growth inhibition of DIPG glioma cells, dose response, cell-based, SU-DIPG-XIII, MIPE4.0, CellTiter-Glo, qHTS (AID 1347061; cut-off not given, nearly all actives have AC50 up to about 37 µM;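 also: cells exposed to compound for 48 hours before readout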). The settings on record: SU-DIPG-XIII viability, CellTiter-Glo ATP luminescence.
Experiment [4] is described as follows: SU-DIPG-VI glioma cell viability, MIPE4.0 library, CellTiter-Glo luminescence, qHTS (AID 1347066; cut-off not given, nearly all actives have AC50 up to about 30 µM;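 also: cells exposed to compound for 48 hours before readout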). The settings on record: CellTiter-Glo ATP luminescence.
Experiment [5] is described as follows: SU-DIPG-XXV glioma cell viability, MIPE5.0 library, qHTS (AID 1347068; cut-off not given, nearly all actives have IC50 up to about 30 µM;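 as to IC50: cells exposed to compound for 48 hours before viability readout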). (In general: qHTS replaces the single test concentration by a dilution series.)
Experiment [6] can be described thus: sensitizers of A549 cells to miR-34 induction, primary screen, imaging, A549 dox-inducible miR-34, nuclei and caspase counts (AID 1347080;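 active = compounds whose cell count with miR-34 switched on is under 0.7 times the count with it off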). The conditions noted are these: A549 miR-34 inducible, Hoechst nuclei count, 48 h.
Experiment [7] in a line: survival rescue of mitochondrial mutant cells in low glucose, primary screen, MELAS cybrids, Rieske KO mouse fibroblasts, CellTiter-Glo (AID 1508586;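 active = mean z-score across replicates of 1.96 or higher in either the MELAS or the Rieske mutant cell line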;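 also: z relative to plate mean and SD of compound and empty wells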).
Experiment [8] in a line: growth inhibition of DIPG glioma cells, dose response, cell-based, JHH-DIPG-1, MIPE4.0, CellTiter-Glo, qHTS (AID 1347062; cut-off not given, nearly all actives have AC50 up to about 27 µM;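 also: cells exposed to compound for two days before readout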). The conditions noted are these: JHH-DIPG-1 viability, CellTiter-Glo ATP luminescence.
Experiment [9] is described as follows: growth inhibition of DIPG glioma cells, dose response, cell-based, SU-DIPG-IV, MIPE4.0, CellTiter-Glo, qHTS (AID 1347063; cut-off not given, nearly all actives have AC50 up to about 30 µM;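 also: compound exposure lasted 48 hours before the viability readout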). The settings on record: SU-DIPG-IV viability, CellTiter-Glo ATP luminescence.
Experiment [10] can be described thus: growth inhibition of DIPG glioma cells, dose response, cell-based, SU-DIPG-XIII, MIPE5.0, CellTiter-Glo, qHTS (AID 1347064; cut-off not given, nearly all actives have AC50 up to about 23 µM;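 also: cells exposed to compound for 48 hours before the viability read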). The settings on record: SU-DIPG-XIII viability, CellTiter-Glo ATP luminescence.
Experiment [11] in a line: viability loss in pontine glioma line – cell-based, SU-DIPG-XXV, MIPE5.0, CellTiter-Glo, qHTS, dose response (AID 1347065; cut-off not given, nearly all actives have AC50 up to about 26 µM;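 also: cells exposed to compound for 48 hours before ATP readout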). The conditions noted are these: CellTiter-Glo ATP luminescence.
Experiment [12] can be described thus: JHH-DIPG-1 glioma cell viability, MIPE5.0 library, CellTiter-Glo luminescence, qHTS (AID 1347067; cut-off not given, nearly all actives have AC50 up to about 26 µM;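 also: cells exposed to compound for 48 hours before readout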). The settings on record: JHH-DIPG-1 glioma viability, CellTiter-Glo ATP luminescence.
Experiment [13] can be described thus: modifiers of HSF1 nuclear foci, imaging, Selleck Cancer Library (AID 1347162; in the data active = plate-normalised HSF1 focus index below about 0.46). The conditions noted are these: human cells, at 10 µM; SSMD: measured here: HSF1 foci SSMD mean; cell count: measured here: cell number; plate-normalised HSF1 focus index: stronger effect = lower value.
Experiment [14] can be described thus: ovarian cancer cell viability with rucaparib, profiling panel, oncology-focused library, rucaparib conditional (AID 1508598). The conditions noted are these: patient-derived ovarian cancer cells, CellTiter-Glo viability, 144 h, stronger effect = lower value.
Setting [15] is: stronger effect = lower value, cell number ratio, induced over uninduced.
The mark [16] stands for this setting: measured here: relative caspase fold change +Dox/-Dox.
Where [17] appears, read: measured here: total cells with miR-34 induction, stronger effect = lower value.
Setting [18] is: measured here: total cells without miR-34 induction.
[19] abbreviates: MELAS cybrid survival, CellTiter-Glo 48 h, stronger effect = higher value.
Setting [20] is: Rieske KO mouse fibroblast survival, CellTiter-Glo 72 h.

As for `CC(C)n1c(/C=C/[C@H](O)C[C@H](O)CC(=O)O)c(-c2ccc(F)cc2)c2ccccc21`, in experiment [1], the parasite load remaining is 134% (inactive). In addition, the viability in experiment [1] was found to be 92.6%. For the same compound, the AC50 in experiment [2] is 8.33 µM (active). Also, the compound was classed as inactive in experiment [3], in [4] and in [5]. Further, the fold change was 1.07 (inactive) in [6] (setting [15]) and 0.873 in experiment [6] (setting [16]). The cell count in experiment [6] (setting [17]) was determined as 1670; in experiment [6] (setting [18]) it was 1560. Further, the values for the z-score in experiment [7] (setting [19]) and in experiment [7] (setting [20]) were -2.58 (inactive) and 0.0762, respectively.
On to `CNC(=O)c1cc(Oc2ccc(NC(=O)Nc3cc(C(C)(C)C)nn3-c3ccc4ncccc4c3)c(F)c2)ccn1`, for which the AC50 in experiment [2] is 5.9 µM (active); in [8], 7.43 µM (active); in [9] it was 8.33 µM (active); in experiment [10], 66.1 nM (active); in experiment [11], 9.34 µM (active); in [12], 5.9 µM (active). The compound was called inactive in experiment [4]. Besides, the IC50 in experiment [5] is 20.9 µM (active). Also, the figures for the fold change in experiment [6] (setting [15]) and in experiment [6] (setting [16]) were 0.963 (inactive) and 0.469, respectively. Moreover, the cell count in [6] (setting [17]) came to 608; in experiment [6] (setting [18]), 632; in experiment [13], 6970. The compound also gave an SSMD in experiment [13] of 0.0864. Further, the plate-normalised HSF1 focus index in experiment [13] is 1.01 (inactive). The z-score is 3.18 (active) in experiment [7] (setting [19]) and 0.93 in [7] (setting [20]). Also, the viability in [14] (at 0.000305 µM, OCI-C5x cells, with rucaparib 10 µM, 100% = cells with rucaparib alone) is 112% (inactive); in experiment [14] (at 0.000305 µM, OCI-C5x cells, without rucaparib) it was 112% (inactive); in [14] (at 0.000305 µM, OCI-P5x cells, with rucaparib 20 µM, 100% = cells with rucaparib alone) it was 103% (inactive); in experiment [14] (at 0.000305 µM, OCI-P5x cells, without rucaparib), 108% (inactive); in experiment [14] (at 0.00122 µM, OCI-C5x cells, with rucaparib 10 µM, 100% = cells with rucaparib alone), 102% (inactive); in experiment [14] (at 0.00122 µM, OCI-C5x cells, without rucaparib), 117% (inactive). Moreover, the viability in experiment [14] (at 0.00122 µM, OCI-P5x cells, with rucaparib 20 µM, 100% = cells with rucaparib alone) is 110% (inactive); in [14] (at 0.00122 µM, OCI-P5x cells, without rucaparib) it was 103% (inactive); in [14] (at 0.00488 µM, OCI-C5x cells, with rucaparib 10 µM, 100% = cells with rucaparib alone), 108% (inactive); in [14] (at 0.00488 µM, OCI-C5x cells, without rucaparib), 116% (inactive); in experiment [14] (at 0.00488 µM, OCI-P5x cells, with rucaparib 20 µM, 100% = cells with rucaparib alone), 116% (inactive); in experiment [14] (at 0.00488 µM, OCI-P5x cells, without rucaparib) it was 102% (inactive). In addition, the viability in experiment [14] (at 0.0195 µM, OCI-C5x cells, with rucaparib 10 µM, 100% = cells with rucaparib alone) was 107% (inactive); in experiment [14] (at 0.0195 µM, OCI-C5x cells, without rucaparib), 118% (inactive); in [14] (at 0.0195 µM, OCI-P5x cells, with rucaparib 20 µM, 100% = cells with rucaparib alone), 110% (inactive); in [14] (at 0.0195 µM, OCI-P5x cells, without rucaparib), 97.7% (active); in experiment [14] (at 0.0781 µM, OCI-C5x cells, with rucaparib 10 µM, 100% = cells with rucaparib alone), 115% (inactive); in experiment [14] (at 0.0781 µM, OCI-C5x cells, without rucaparib), 113% (inactive). In addition, the viability in [14] (at 0.0781 µM, OCI-P5x cells, with rucaparib 20 µM, 100% = cells with rucaparib alone) was 114% (inactive); in experiment [14] (at 0.0781 µM, OCI-P5x cells, without rucaparib), 97.7% (active); in experiment [14] (at 0.313 µM, OCI-C5x cells, with rucaparib 10 µM, 100% = cells with rucaparib alone), 96.9% (active); in experiment [14] (at 0.313 µM, OCI-C5x cells, without rucaparib) it was 105% (inactive); in experiment [14] (at 0.313 µM, OCI-P5x cells, with rucaparib 20 µM, 100% = cells with rucaparib alone) it was 120% (inactive); in experiment [14] (at 0.313 µM, OCI-P5x cells, without rucaparib), 96.4% (active). Also, the viability in [14] (at 1.25 µM, OCI-C5x cells, with rucaparib 10 µM, 100% = cells with rucaparib alone) is 77.5% (active); in experiment [14] (at 1.25 µM, OCI-C5x cells, without rucaparib) it was 96.1% (active); in [14] (at 1.25 µM, OCI-P5x cells, with rucaparib 20 µM, 100% = cells with rucaparib alone), 29.9% (active); in [14] (at 1.25 µM, OCI-P5x cells, without rucaparib) it was 97.7% (active); in [14] (at 5 µM, OCI-C5x cells, with rucaparib 10 µM, 100% = cells with rucaparib alone), 9.96% (active); in experiment [14] (at 5 µM, OCI-C5x cells, without rucaparib) it was 8.93% (active). Also, the viability in [14] (at 5 µM, OCI-P5x cells, with rucaparib 20 µM, 100% = cells with rucaparib alone) was 17.1% (active); in [14] (at 5 µM, OCI-P5x cells, without rucaparib), 4.51% (active).
For the compound `NS(=O)(=O)c1cccc2c1C(=O)c1cccc(O)c1C2=O`, the AC50 in [2] was 2.35 µM (active); in experiment [8], 1.18 µM (active); in experiment [9], 0.332 µM (active); in [10], 1180 nM (active); in experiment [11], 1.86 µM (active); in [4], 526 nM (active). For the same compound, the AC50 in experiment [12] was 2.09 µM (active). For the same compound, the IC50 in experiment [5] was 9.34 µM (active).

For orientation: viability means a read-out of living cells in per cent, often relative to untreated cells. For orientation: AC50 means the midpoint of the concentration-response curve, whichever way the signal moves. For orientation: IC50 means the concentration needed to halve the response being measured.
